# Screens (PubChem)
# Wnt bcat act: activates Wnt/beta-catenin signaling in a reporter cell assay. 1.2% of 300,000 active. AID 743398. activator, plate reader. activation, % at 9.35 µM; in the data active = activation above about 30%, passing the limit was not always enough; inconclusive = no clear call, values can overlap the other calls
# HSF1 inhib: HSF1 inhibition; NIH3T3-HGL HSE-luciferase, MG132-induced, luminescence 8 h; stronger effect = lower value; activity change, negative = inhibition, % at 7.5 µM (by protocol); 0.77% of 300,000 active; AID 2098;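 active = more than half of replicate wells show activity change below -50%, luminescence cut by over half; inconclusive = some wells, but at most half, below -50%; inactive = no replicate well below -50%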;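 also: luciferase reports HSF-1 transcriptional activity via heat shock element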
# esBAF inh: SWI/SNF esBAF complex inhibition; mouse ES cells, Bmi1-luciferase knock-in reporter, 24 h; 100% = twice the neutral-well signal; reporter increase, % at 12.5 µM; 2% of 350,000 active; in the data active = activation above about 40%; inconclusive = no clear call, values can overlap the other calls;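 also: a rise in the Bmi1 reporter signal indicates esBAF inhibition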
# HSF-1 act: increases HSF-1 driven luciferase reporter signal; NIH3T3-HGL HSF-1 luciferase reporter, MG132, 8 h; 100% = twice DMSO control signal; activation, % at 9 µM; 1.7% of 300,000 active;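 active = mean replicate activation of at least 50% with a set share of replicates each reaching 50%; inconclusive = only one of those two conditions met; inactive = mean below 50% and too few replicates reaching it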
# MITF TRPM1 HTS: activators of MITF-driven TRPM1 promoter activity in SK-MEL-5 cells; SK-MEL-5 TRPM1-promoter luciferase, 24 h; % of positive control, neutral wells = 0; activation, % at 12.5 µM; 0.75% of 300,000 active; AID 588334;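 active = mean activation of at least 80% with every replicate also reaching 80%; inconclusive = mean reaches 80% but some replicate falls short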
# Hits are given with their value; – = inactive; ? = inconclusive; · = no result given. Sampled rows, rich in hits. Any-hit rate of the full collection: about 3.8%.
SMILES,Wnt bcat act,HSF1 inhib,esBAF inh,HSF-1 act,MITF TRPM1 HTS
Nc1ccc(C(=O)N/N=C/c2ccccc2)cc1,–,–,·,–,84
CCNC(=O)C[C@@H]1CC[C@@H]2[C@H](COc3ccc(NC(=O)c4ccc(C(F)(F)F)cc4)cc3C(=O)N2C)O1,·,·,–,·,·
C[C@@H]1CN([C@@H](C)CO)C(=O)c2cc(NS(C)(=O)=O)ccc2O[C@@H](C)CCCCO[C@H]1CN(C)C(=O)CCCN(C)C,·,·,–,·,·
CCC(C)NC(=O)c1cc(CC(C)C)on1 (stereo not drawn),–,–,54,–,·
O=C(Nc1ccc(F)c(Cl)c1)C1CC2CCC1C2 (stereo not drawn),–,–,–,70,–
O=C(COc1cc(Cl)c(Cl)cc1Cl)Nc1cccc(O)c1,45.2,–,·,86.7,138.8
CCC(=O)N1CCN(c2ccc(Cl)cc2NC(=O)c2ccc([N+](=O)[O-])o2)CC1,–,–,–,–,–
Cn1nc(-c2ccc(Cl)cc2)cc1NC(=O)CC(C)(C)CC(=O)O,41,–,·,–,·
O=C1CC(c2ccccc2)Sc2nc3ccccc3n21 (stereo not drawn),35,–,·,–,–
CCc1nnc(NC(=O)CC23CC4CC(CC(Br)(C4)C2)C3)s1,–,–,–,58,–
O=C(CN(CC1CCCO1)C(=O)CNS(=O)(=O)c1ccc(F)cc1)NC1CCCC1 (stereo not drawn),–,–,–,63,–
CCOC(=O)c1c(-c2ccccc2)csc1NC(=O)CCN1CCOCC1,–,–,·,74,–
CN(C)C(=O)N1CCCC(C(=O)NCc2ccc(F)cc2Cl)C1 (stereo not drawn),·,·,–,·,–
CC(=O)Nc1ccccc1OCc1nnc(-c2ccc(Cl)cc2)o1,–,–,66,–,–
NC(=O)C1CCN(c2ccc3c(c2)S(=O)(=O)c2ccccc2C3=O)CC1,–,–,–,–,–
COc1cccc(CNC(=O)C[C@@H]2C=C[C@H](NC(=O)C3CC3)[C@H](CO)O2)c1,·,·,–,·,·
CCN1CCN(c2ncnc3c2cnn3-c2ccc(Cl)cc2)CC1,–,–,–,–,–
C[C@H](NC(=O)[C@@H]1N[C@@H]2c3ccc(-c4cccnc4)c(=O)n3C[C@@H]2[C@H]1CO)c1ccccc1,·,·,–,·,·
CC(=O)Nc1ccc(-c2nnc(SCC(=O)Nc3ccc4c(c3)oc3ccccc34)n2C)cc1,–,–,53,–,·
O=c1cc(-c2ccccc2)[nH]c2ccccc12,–,–,–,–,–
Cc1ccc2c3c1C1(C(=O)N3C(C)(C)CC2C)C(C#N)=C(N)Oc2cc(O)ccc21 (stereo not drawn),–,–,·,–,–
O=C(CCn1cnc2ccccc21)N/N=C/c1ccccc1O,–,–,52.5,–,–
COc1cc(OC)cc(C(=O)NC2=NCCS2)c1,·,–,·,–,–
COC(=O)C(Cc1ccc(OC(=O)c2ccccc2Cl)cc1)N1Cc2ccccc2C1=O (stereo not drawn),·,–,44,–,–
Cn1c(SCC(=O)NCc2ccccc2)nc2ccccc21,–,-73.4,–,–,·
SMILES,Wnt bcat act,HSF1 inhib,esBAF inh,HSF-1 act,MITF TRPM1 HTS
O=C(Nc1ccc(N2CCCC2)cc1)c1cccc(Cl)c1,33,–,–,–,102
Cc1ccc(-c2nc3ccccc3[nH]2)cc1NC(=O)/C=C/c1ccco1,·,–,–,–,–
CC(C)NC(=O)N[C@H]1CC[C@H](CCN)O[C@H]1CO,·,·,–,·,·
COCn1c(-c2ccc(OC)c(OC)c2)nc2ccccc21,·,–,47,–,·
CS(=O)(=O)Nc1ccc(C2=NN(S(C)(=O)=O)C(c3ccc4nccnc4c3)C2)cc1 (stereo not drawn),–,–,–,–,–
COCc1nnc(NC(=O)CCc2ccc(OC)cc2)s1,–,–,–,–,·
Cc1c(C(=O)NCc2cccs2)oc2ccc(Br)cc12,·,–,51,–,·
Cc1ccc(SC(CC(=O)c2ccc(F)cc2)C(=O)O)cc1 (stereo not drawn),–,–,–,–,·
N#C/C(=C1\CCCN1)c1nc2ccccc2c(=O)[nH]1,·,–,–,–,–
COc1ccc(-c2cc(=O)c3cc(O)ccc3o2)cc1,–,–,–,–,·
O=C(Nc1ccc(F)cc1)N[C@H]1C=C[C@H](CC(=O)N2CCCCC2)O[C@@H]1CO,·,·,–,·,·
Cc1noc(C)c1S(=O)(=O)Nc1cccc2c1O[C@H](CN(C)C(=O)NC1CCCCC1)[C@H](C)CN([C@H](C)CO)C2=O,·,·,–,·,·
N#CCc1nc2ccc(S(=O)(=O)N3CCOCC3)cc2s1,–,–,–,–,–
O=C(c1ccco1)N1CCN(C(=O)c2ccc(-c3ccccc3Cl)o2)CC1,–,·,56,·,?
CN1[C@H](C(=O)NC2CCC2)[C@@H](CO)[C@@H]2Cn3c(ccc(-c4cccc(F)c4)c3=O)[C@@H]21,·,·,–,·,·
C[C@@H]1CN([C@H](C)CO)C(=O)c2cc(C#Cc3cccc(F)c3)cnc2O[C@H]1CN(C)C(=O)C1CCOCC1,·,·,–,·,·
COc1ccc(-c2cc(C(=O)NCC(C)C)no2)cc1,·,–,·,–,87
COC(=O)c1cc2ccsc2n1Cc1nc(-c2ccc(Cl)cc2)oc1C,–,-79,–,–,–
C=CCOC(=O)C1=C(C)Nc2nc3ccccc3n2C1c1ccncc1 (stereo not drawn),·,–,·,62,·
C[C@@H]1CCCCO[C@H](CN(C)C(=O)Nc2cccc3ccccc23)[C@@H](C)CN([C@@H](C)CO)C(=O)c2cc(NC(=O)CCCN(C)C)ccc2O1,·,·,–,·,·
CCN(CC)C(=O)CSc1ncnc2sc(C)c(C)c12,–,–,·,52,–
CCc1ccc2oc(C(=O)Nc3cccnc3)c(C)c2c1,·,–,–,–,·
CCOC(=O)C1=C(C)Nc2nc3ccccc3n2C1c1ccncc1 (stereo not drawn),·,–,–,80,·
Cc1ccc(N(NC(=O)C(O)(c2ccccc2)c2ccccc2)C(=O)CCl)cc1,·,–,·,75.4,–
C[C@H]1CN([C@@H](C)CO)C(=O)c2cccc(NS(=O)(=O)c3ccc(F)cc3)c2O[C@H]1CN(C)C,·,·,–,·,·
SMILES,Wnt bcat act,HSF1 inhib,esBAF inh,HSF-1 act,MITF TRPM1 HTS
O=c1c2c3c(sc2ncn1/N=C/c1ccc([N+](=O)[O-])o1)CCCC3,·,–,–,266,–
O=C(Nc1ccc2c(c1)CCC2)c1cccc(OC(F)F)c1,65,–,?,82,·
Cc1nnc(SCCc2ccccc2)[nH]c1=O,·,–,–,–,–
Cn1ncc(Br)c1C(=O)N1CCOCC1,–,–,–,55,–
Cc1ccc(S(=O)(=O)N[C@H]2CC[C@H](CCNC(=O)C3CCCCC3)O[C@@H]2CO)cc1,·,·,–,·,·
N#C/C(=C/c1ccc(-c2cc(C(=O)O)cc(C(=O)O)c2)o1)c1nc2ccccc2s1,·,–,·,–,·
